Laboratory results: PubChem BioAssay AID624483 (NMMLSC, 2012)
In all, about 360,000 compounds went through this assay and about 11,000 (3.1%) were called active. Not shown: some 2% with an inconclusive outcome. The entries come from a sample that favours actives as a whole. A number with no mark means an inactive call. No stated cut-off is given here; in the data, active means fluorescence intensity above about 16000; inconclusive means no clear call, values can overlap the other calls; inactive means below that.

Experiment: counter-screen for toxin protease inhibitors: compound fluorescence, primary screen, artefact control for toxin protease inhibitor project, biochemical, multiplex microsphere, HTS (AID 624483)
Conditions: compound autofluorescence counterscreen, microsphere flow cytometry; stronger effect = higher value

| SMILES | fluorescence intensity |
| --- | --- |
| CC1(C(=O)NS(=O)(=O)c2ccccc2)CCN1C(=O)Cc1ccc(-c2ccccc2)cc1 (stereo unspecified) | 3470 |
| O=C(COc1ccc(Cl)cc1)Nc1ccc2c(c1)OCO2 | 3940 |
| Cn1sc(=O)c2cc(S(=O)(=O)NC3CC3)ccc21 | 3800 |
| COc1ccc(C(C)(O)c2nc(-c3ccc(C)c(C)c3)cs2)cc1 (stereo unspecified) | 3400 |
| C=C(C)Cn1c(N2CCCC2)nc2c1c(=O)[nH]c(=O)n2C | 5030 |
| CC(O)(c1cccc(F)c1)c1nc(-c2ccc3c(c2)OCO3)cs1 (stereo unspecified) | 3850 |
| CN(C)c1nccc(NCc2ccccc2)c1C#N | 2510 |
| CCOC(=O)C1CCN(Cc2coc3ccc(Cl)cc3c2=O)CC1 | 20400 (active) |
| COC1=CC(=O)OC(c2ccc(OC)cc2)C1 (stereo unspecified) | 3440 |
| Cc1csc(SCC(=O)Nc2ccc(C)c(S(=O)(=O)N(C)C)c2)n1 | 3940 |
| Cc1ccc([C@@H]2CC(=O)[C@@H]3CN(S(=O)(=O)c4ccc(C)cc4)[C@H](c4ccccc4F)C[C@@H]3N2S(=O)(=O)c2ccc(Cl)cc2)cc1 | 5790 |
| Cc1ccc(/C=N/NC(=O)Cn2ccc(C(F)(F)F)n2)o1 | 2150 |
| CN(Cc1ccccc1)C(=O)[C@@H]1CCCN1C(=O)[C@@H]1CCCN1C(=O)c1c(F)cccc1F | 5720 |
| Cc1ccc(NC(=O)c2ccc(S(=O)(=O)NCC3CCCO3)cc2)cc1C (stereo unspecified) | 4660 |
| CCCNC(=O)C1(C)CCN(Cc2ccc(Cl)c(Cl)c2)C1 (stereo unspecified) | 4070 |
| O=C1[C@@H](c2ccccc2)[C@@H](c2ccccc2)N1c1cccnc1 | 3340 |
| CC1CCN(Cc2nc(-c3ccc(Cl)cc3)no2)CC1 | 6270 |
| O=C(O)CCn1c(Cc2ccccc2)nc2ccccc21 | 4070 |
| COc1ccccc1N(C)S(=O)(=O)c1ccc(C(=O)NC2CCCCCC2)cc1 | 5030 |
| Clc1ncn(CCOc2ccccc2)c1Cl | 3990 |
| CCn1c(CN2C(=O)CSc3ccccc32)n[nH]c1=S | 6470 |
| O=C1CN(C(=O)COC(=O)/C=C/c2ccc(F)cc2)c2ccccc2N1 | 2990 |
| O=c1c2ccccc2nc(-c2ccc(Cl)cc2Cl)n1-c1ccncc1 | 18700 (active) |

| SMILES | fluorescence intensity |
| --- | --- |
| CCCOc1ccc(F)cc1-c1cc(C(=O)Nc2ccc(F)c(Cl)c2)[nH]n1 | 3800 |
| CCOC(=O)CSc1nnc(-c2ccco2)n1C | 19700 (active) |
| COc1cc(NS(=O)(=O)c2ccccc2)ccc1-n1nc(C)cc1C | 17700 (active) |
| Cc1ccc(-c2noc(CSc3nnc(-c4ccncc4)n3-c3ccc(F)cc3)n2)cc1 | 21100 (active) |
| Cc1ccc2[nH]c(=O)c(CN(CCCN(C)C)C(=O)Nc3cccc(Cl)c3)cc2c1 | 21500 (active) |
| O=C(NCc1nnnn1-c1ccc(Cl)cc1)c1ccc([N+](=O)[O-])o1 | 3830 |
| CN(C)C(CNC(=O)c1ccc(OCc2cn3ccccc3n2)cc1)c1ccco1 (stereo unspecified) | 4090 |
| COc1cccc(CN(C)C(=O)CC[C@H]2O[C@@H](n3cnc4c(NC(=O)c5ccccc5)ncnc43)[C@H](O)[C@@H]2O)c1 | 5840 |
| CCCNC(=O)c1cc2c(c(-c3cccc(-c4ccc(C#N)cc4)c3)n1)[C@@H](CCO)N(C(=O)CC)C2 | 4490 |
| O=C1NC[C@H](CCCCN2C[C@H](Cc3ccc(O)cc3)N(CCc3ccccc3)C(=O)C2=O)N(CCc2ccccc2)C1=O | 5840 |
| c1ccc2c(CSCc3nc4ccccc4[nH]3)cccc2c1 | 21700 (active) |
| O=c1c2ccccc2[nH]c(=S)n1-c1cccc(Cl)c1 | 4010 |
| Cc1nnc2sc(-c3ccco3)nn12 | 20800 (active) |
| COC(=O)c1ccc(C)c(NC(=O)Cn2c(C)csc2=O)c1 | 3770 |
| O=C(COc1ccccc1F)Nc1nc(-c2ccccn2)cs1 | 3790 |
| CCCC(=O)N1CCC1(C)C(=O)NS(=O)(=O)c1ccc(Cl)cc1 (stereo unspecified) | 2920 |
| COc1ccccc1C(=O)c1ccccc1C(=O)c1ccccc1 | 4030 |
| CN(C)N1C(N)=C(C#N)C(c2ccc(Br)cc2)C2=C1CCCC2=O (stereo unspecified) | 4350 |
| CC1Cc2ccccc2N1C(=O)CSc1nnc(C2CC2)n1C (stereo unspecified) | 4920 |
| CCNC(=S)Nc1ccc2c(c1)c(=O)n(C)n2Cc1ccc(Cl)cc1 | 3690 |
| CCOC(=O)CSc1nnc(CNC(=O)c2cccs2)n1-c1ccccc1 | 24300 (active) |
| Cc1scc(C(=O)NNC(=S)NCC(C)C)c1C | 2420 |
| Cc1onc(-c2c(Cl)cccc2Cl)c1C(=O)c1c[nH]c(C(=O)NC2CC2)c1 | 23200 (active) |
